From PubChem BioAssay (NCATS) come the findings set out here.

Results filed as inconclusive are left out. Calls of active or inactive are those of the source. Calls come from the whole dose curve. Numbered stars: 1 amine (or outer) side, 2 acyl side, 3 side chain; on linkers, the order of the positions; unused ones are H or OH. Bridge positions count the residues as written; N and C are the ends. Square brackets hold non-standard residues; d marks the D form. Peptide text beside a SMILES is read from it. I, II: the chains in the order shown. Actinocin(9to1) = Cc1c2oc3c(C)ccc(C(=O)[*:1])c3nc-2c(C(=O)[*:2])c(N)c1=O; NMeV = CN[C@H](C(=O)O)C(C)C; Sar = CNCC(=O)O

Chain of Estrogen receptor (Homo sapiens) (P03372 whole entry, looked up): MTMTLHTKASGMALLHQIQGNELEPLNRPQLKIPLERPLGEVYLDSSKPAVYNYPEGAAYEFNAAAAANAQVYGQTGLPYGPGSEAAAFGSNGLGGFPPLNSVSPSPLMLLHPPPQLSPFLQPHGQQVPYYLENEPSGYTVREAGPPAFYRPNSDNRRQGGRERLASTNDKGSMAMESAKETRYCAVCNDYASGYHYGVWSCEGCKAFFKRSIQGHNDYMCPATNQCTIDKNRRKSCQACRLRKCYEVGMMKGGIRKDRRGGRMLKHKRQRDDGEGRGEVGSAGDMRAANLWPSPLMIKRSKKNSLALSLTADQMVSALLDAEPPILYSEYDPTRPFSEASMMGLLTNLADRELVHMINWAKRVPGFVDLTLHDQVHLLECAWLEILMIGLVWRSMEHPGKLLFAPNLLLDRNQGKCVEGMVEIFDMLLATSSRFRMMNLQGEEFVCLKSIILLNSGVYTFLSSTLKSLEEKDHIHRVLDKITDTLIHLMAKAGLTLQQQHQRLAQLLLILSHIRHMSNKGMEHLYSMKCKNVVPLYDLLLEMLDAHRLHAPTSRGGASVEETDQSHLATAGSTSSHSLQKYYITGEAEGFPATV

For this assay, the target named is Estrogen receptor (Homo sapiens) (UniProt P03372). Put plainly: qHTS assay for small molecule agonists of estrogen receptor alpha signaling (AID 588514). Note: nearly all actives have a fitted effect of over 70% in size. The following applies: ER-alpha-UAS-bla HEK293, beta-lactamase ratio, 18 h, percent of full estradiol response, vehicle zero; series mostly up to 76.8 µM. An excerpt:
NIH Chemical Genomics Center [NCGC]
U.S. Environmental Protection Agency [EPA]
National Institutes of Environmental Health Sciences [NIEHS]
National Toxicology Program [NTP]
Estrogen receptor alpha (ER-alpha) is an important member of nuclear hormone receptors. ER-alpha plays important role in breast cancer as well as in other women's health issues. The majority of breast cancers is estrogen receptor (ER) positive and depends on estrogen for growth. There is also growing concern for some of environmental chemicals which may contribute the increasing the incidence of breast cancer. Therefore, it is important to understand the effect of environmental chemicals in ER-alpha signaling pathway.
NCGC Assay Protocol Summary
Using a beta-lactamase reporter-gene under control of the ER response element, a cell-based assay [ER-alpha-UAS-bla GripTiteTM cell-Based Assay from Invitrogen] was used to measure ER-alpha signaling pathway in agonist mode. ER-alpha-UAS-bla-GripTite HEK 293 cells were used with assay medium containing 2% charcoal/dextran treated FBS, 0.1 mM NEAA and 1 mM sodium pyruvate. Cells were cultured in this assay medium overnight in the flasks before the assay. The assay was performed in clear bottom black Greiner 1536-well plates. 17-beta-estradiol was used as a positive control in the screen. Library compounds were measured for their ability to either stimulate the reporter gene activity. Compounds were screened in a titration series in 1536-well format. […] Data was normalized relative to 17-beta-estradiol control (20 nM, 100%), and DMSO only wells (basal, 0%). Concentration-response titration points for each compound were fitted to the Hill equation yielding concentrations of half-maximal stimulation (EC50) and maximal response (efficacy) values.
qHTS protocol for ER-alpha beta-lactamase assay in agonist mode
[Step] [Parameter] [Value] [Description]
1. Reagent; 6 uL; 5000 cells/well
2. Incubation; 37 C for 4 hrs
4. Controls (17-beta-estradiol); 23 nL
- Dose response, start 1uM, 1:3 dilutions with duplicates
- Two columns with 20 and 0.5 nM (final) concentration.
5. Incubation; 37 C for 18 hrs
6. Detection reagent; 1 uL of CCF4-dye
7. Incubation; RT for 2 hrs
8. Detection; Fluorescence; Envision plate reader or Acumen plate reader
Turning to `CC(O)C(=O)O` (stereo not given), the outcome was inactive.

As for `Cc1c2oc3c(C)ccc(C(=O)N[C@@H]4C(=O)N[C@H](C(C)C)C(=O)N5CCC[C@H]5C(=O)N(C)CC(=O)N(C)[C@@H](C(C)C)C(=O)O[C@@H]4C)c3nc-2c(C(=O)N[C@@H]2C(=O)N[C@H](C(C)C)C(=O)N3CCC[C@H]3C(=O)N(C)CC(=O)N(C)[C@@H](C(C)C)C(=O)O[C@@H]2C)c(N)c1=O` (I: T[dV]P[Sar][NMeV] / II: T[dV]P[Sar][NMeV]; ester I:1-I:C, II:1-II:C; linker I:N-II:N via Actinocin(9to1)), the result was inactive.

In the case of `C=C(CC)C(=O)c1ccc(OCC(=O)O)c(Cl)c1Cl`, the result was inactive.

Take `COC1=CC(=O)C[C@@H](C)[C@]12Oc1c(Cl)c(OC)cc(OC)c1C2=O`: the outcome was inactive.

Consider `CC(C)(C)CC(C)(C)c1ccc(OCCOCC[N+](C)(C)Cc2ccccc2)cc1`, for which the result was inactive.

Consider `COc1cccc2c1C(=O)c1c(O)c3c(c(O)c1C2=O)C[C@@](O)(C(=O)CO)C[C@@H]3O[C@H]1C[C@H](N)[C@H](O)[C@H](C)O1`, for which the outcome was inactive.

`C[C@H]1C[C@H]2[C@@H]3CCC4=CC(=O)C=C[C@]4(C)[C@@]3(Cl)[C@@H](O)C[C@]2(C)[C@@]1(O)C(=O)CO`: the outcome was inactive.

Turning to `O=c1ccc2ccccc2o1`, the result was inactive.

As to `Nc1ccc(C(=O)O)cc1`, the outcome was inactive.

As for `CC(=O)O[C@]1(C(C)=O)CC[C@H]2[C@@H]3C[C@H](C)C4=CC(=O)CC[C@]4(C)[C@H]3CC[C@@]21C`, the outcome was inactive.

Regarding `Oc1c(Cl)cc(Cl)cc1Sc1cc(Cl)cc(Cl)c1O`, the result was inactive.

Regarding `Cc1cc(=O)n(-c2ccccc2)n1C`, the result was inactive.

On to `O=C(O)CCCCC(=O)O`, for which the outcome was inactive.

With `C=CCc1ccc(O)c(OC)c1`, the result was inactive.

Regarding `CN(C)/N=N/c1nc[nH]c1C(N)=O`, the outcome was inactive.
